Screens (PubChem BioAssay)
Rows were chosen to be rich in hits. Some 2.5% of all compounds tested hit in one or more screens of this group.
Cruzain Triton: blocks cruzain activity in presence of Triton detergent. P25779. purified cruzain, Z-FR-AMC fluorescence, 0.01% Triton. Potency, µM, for the others: max response, negative = inhibition, hits mostly inhibitors. hit rate 0.43% among 200,000. AID 1478;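 also: plate controls were neutral wells for no effect and buffer without enzyme for full effect; nearly all actives have a fitted effect of over 40% in size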
Target sequence (P25779 123-467 limits assumed): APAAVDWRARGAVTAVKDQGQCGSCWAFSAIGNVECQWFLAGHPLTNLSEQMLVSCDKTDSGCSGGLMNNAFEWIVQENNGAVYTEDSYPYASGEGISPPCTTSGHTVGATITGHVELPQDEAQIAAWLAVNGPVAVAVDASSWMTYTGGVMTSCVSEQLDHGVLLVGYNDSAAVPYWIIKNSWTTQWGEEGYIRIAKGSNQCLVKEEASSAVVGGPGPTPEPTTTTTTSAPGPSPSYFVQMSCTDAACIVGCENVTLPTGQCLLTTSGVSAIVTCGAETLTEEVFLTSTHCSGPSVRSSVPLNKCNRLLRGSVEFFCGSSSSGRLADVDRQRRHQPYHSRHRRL
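Sodium acetate buffer (100 mM, pH 5.5) containing 5 mM DTT and 0.01% Triton X-100 hosted 1.5 nM cruzain and test compound for 15 min at room temperature. Cleavage of 2 uM Z-FR-AMC was then tracked by fluorescence.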
Cruzain inh noDet: inhibitors of Trypanosoma cruzi cruzain without detergent | P25779 | purified cruzain, Z-FR-AMC fluorescence, no detergent | AID 1476 | Potency, µM, for the others: max response, negative = inhibition, most hits filed as inhibitors | hit rate 2.3% among 200,000;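 also: plate controls were enzyme without inhibitor for no effect and buffer without enzyme for full effect; nearly all actives have a fitted effect of over 40% in size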
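Detergent-free condition (0.00005% Triton X-100) in acetate buffer pH 5.5 with DTT. 1.5 nM enzyme and compound were pre-mixed 15 min, then 2 uM Z-FR-AMC substrate added; reaction progress from fluorescence change between first and third reads (60 s).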
* = called active by the depositor; ? = inconclusive. Calls follow the shape of the dose curve; as a rule, active = well fitted curve in the direction sought with a large enough effect; inconclusive = small, poorly fitted or top-dose-only effect, or another doubt; inactive = no such curve, though single readings can be large; an effect the other way counts as inactive or inconclusive. Potency is read from the fitted curve at half-maximal effect.

SMILES	Cruzain Triton	Cruzain inh noDet
CCNc1nc(SCc2ccccc2)nc(N2CCOCC2)n1	-10%	2%
S=C(Nc1ccc(Oc2ccc(NC(=S)NC3CCCCC3)cc2)cc1)NC1CCCCC1	-1%	4µM*
CSc1nsc(/C=C/Nc2ccc(Cl)cc2)c1C#N	-21%	?
Cc1nnc(SCc2nc3ccccc3s2)n1-c1ccccc1	-2%	20µM*
O=C(Oc1ccc(N(Cc2cccs2)C2=NS(=O)(=O)c3ccccc32)cc1)c1ccccc1Cl	1%	10µM*
COc1cc(/C=C2\SC(=S)N(CC(=O)Nc3ccccn3)C2=O)cc(OC)c1OC	-13%	-2%
CCSc1nc(N)c(C#N)c(-c2ccco2)c1C#N	?	20µM*
COc1ccc(NC(=O)C2(c3ccc(NC(=O)c4ccc(C)cc4)cc3)CCCC2)cc1	2%	6.3µM*
CCN(CC)c1ccc(/C=C(/C#N)c2nc3ccc(C)cc3[nH]2)c(OC(C)C)c1	2%	25µM*
CCOc1ccc(S(=O)(=O)NCC(c2ccco2)S(=O)(=O)c2cccs2)cc1 (configuration not stated)	-5%	-3%
N#C/C(=C\c1cccc(Oc2ccc(C(F)(F)F)cc2[N+](=O)[O-])c1)c1nc2ccccc2[nH]1	2%	-11%
CCOc1ccc(-c2ccc(NS(=O)(=O)c3ccc(C)cc3)cc2)nn1	-7%	-28%
Clc1cccc(N2CCN(c3ncnc4c3nc3n4CCCCC3)CC2)c1	0%	-6%
CCOC(=O)CNC(=O)O[C@@H]1Cc2cc(OC)ccc2O[C@H]1c1cccc(OC)c1	2%	-1%
CCCC(=O)Nc1sc(C)c(-c2ccc(C(C)CC)cc2)c1C#N (configuration not stated)	9%	7.9µM*
NNC(=O)c1ccc(COc2ccccc2)cc1	-1%	9%
O=C(NCCN1C(=O)S/C(=C\c2ccc(Cl)c(Cl)c2)C1=O)c1ccc2c(c1)C(=O)N(Cc1ccncc1)C2=O	-8%	13µM*
COc1ccc(C2=C(CN(C)C)C(c3ccccc3)c3ccccc3O2)cc1 (configuration not stated)	0%	6%
COc1cccc(-n2c(SCC(N)=O)nc3c(oc4ccccc43)c2=O)c1	-2%	5%
O=c1[nH]c(=S)c2[nH]c(=O)n(-c3ccccc3)c2[nH]1	-2%	-1%
CCOC(=O)c1cc2c(=O)n3ccccc3nc2n(CC2CCCO2)c1=NC(C)=O (configuration not stated)	32µM*	10µM*
Cc1nc(-c2ccc(Cl)cc2)sc1CCNC(=O)C(=O)Nc1ccccc1C#N	-3%	-4%
COc1ccc(-c2noc(COc3cc(C)ccc3C)n2)cc1OC	-9%	?
Cc1ccc(C(c2nnnn2C2CCCC2)N2CCc3ccccc32)cc1 (configuration not stated)	-6%	32µM*
Cc1sc(NC(=O)COc2ccccc2)c(C#N)c1-c1ccccc1	?	-18%
SMILES	Cruzain Triton	Cruzain inh noDet
CCS(=O)(=O)c1ncc(N(Cc2ccco2)Cc2ccccc2F)c(C(=O)Nc2cccc(Cl)c2)n1	-3%	20µM*
Cc1ccc(Cn2ccc(NC(=O)c3cc(-c4ccc(F)cc4)on3)n2)cc1	8%	20µM*
Cc1c(C(=O)Nc2ccc(F)cc2F)nnn1-c1ccccc1Br	-1%	9%
COc1ccc(NC(=O)C2C3CCC4C(CCC32)C4(Cl)Cl)cc1 (configuration not stated)	3%	25µM*
Cn1c(=O)cc(OCC(=O)N2CCN(c3ccc(F)cc3)CC2)c2ccccc21	0%	-6%
COc1ccc(NC(=O)c2ccc3nc(-c4ccccc4)c(-c4ccccc4)nc3c2)c(OC)c1	2%	-19%
Cc1cc(C)c(CSc2nnc(C)n3c2cc2occc23)c(C)c1	-7%	?
N#CC(C#N)=NNc1ccc2cn[nH]c2c1	-18%	?
Cc1ccc([N+](=O)[O-])cc1NC(=O)c1ccc(C(C)(C)C)cc1	-1%	-2%
O=C(N/N=C/c1cccc([N+](=O)[O-])c1)c1cc2c(ccc3ccccc32)o1	-13%	10µM*
CCOc1ccccc1NC(=O)C1CCCN1S(=O)(=O)c1ccc2nc(-c3ccccc3)[nH]c2c1 (configuration not stated)	-6%	?
CCOc1ccc(-c2nn(-c3ccccc3)cc2/C=C2\SC(N)=NC2=O)cc1C	-1%	8%
COc1ccc(C2CC(c3ccccc3)=NN2C(=O)COC(=O)C2CC2)cc1 (configuration not stated)	-8%	0%
O=C(O)C[SH+]CC(=O)O.O=C(O)C[SH+]CC(=O)O.[Cu]	4%	5%
COc1cc(Cl)c(C)cc1NC(=O)c1cnc(N2CCCCC2)c2ccccc12	0%	?
COC(=O)c1scc(-c2ccc(C)cc2)c1S(=O)(=O)Nc1cc(OC)c(OC)c(OC)c1	-7%	?
CCCCNS(=O)(=O)c1ccc2nc(-c3cccnc3)cc(C(=O)NCCC)c2c1	-2%	-8%
COc1cccc(NC(=O)C2CCN(S(=O)(=O)c3ccc4[nH]c5c(c4c3)CCCCC5)CC2)c1	-2%	20µM*
O=C(Nc1c(C(=O)c2ccccc2)oc2ccccc12)c1cc(-c2ccccc2O)n[nH]1	-4%	13µM*
CCc1cc[n+](/C(C(=S)Nc2cccc(C)c2)=C(/[O-])c2ccc(C)c([N+](=O)[O-])c2)cc1	-9%	-21%
Cc1cccc(-n2cc(-c3ccccc3)nc2SCC(=O)Nc2ccccc2Cl)c1	0%	-11%
O=C(O)c1ccc(C(=O)O)c(C(=O)O)c1.[NH-][C@@H]1CCCC[C@@H]1[NH-].[Pt]	4%	27%
O=C(/C(=N\Nc1ccc([N+](=O)[O-])cc1)Sc1nnnn1-c1ccccc1)c1ccccc1	-8%	?
Cc1cc(C)cc(N2CC(c3nc(-c4ccccc4C)no3)CC2=O)c1 (configuration not stated)	-8%	13%
COc1cccc(-n2c(SCc3ccccc3C)nc3c([nH]c4ccccc43)c2=O)c1	0%	4µM*
SMILES	Cruzain Triton	Cruzain inh noDet
Cc1ccc2nc(CSc3nnc(NC(=O)COc4ccccc4)s3)cc(=O)n2c1	3%	14%
CCCSC(=O)Cl	3%	4%
Cc1ccc(NC(=O)CSc2nsc(SCC(=O)Nc3ccc(C)cc3C)c2C#N)c(C)c1	-8%	10µM*
O=C(Nc1ccc2nc(-c3ccco3)c(-c3ccco3)nc2c1)NC1CC1	8.9µM*	2.5µM*
CC(=O)N1CCc2cc(S(=O)(=O)NC(Cc3ccccc3)C(=O)Nc3cc(C)ccc3C)ccc21 (configuration not stated)	-4%	-13%
CC(C)CNc1nc(N)[nH]c(=O)c1NC=O	2%	7%
CCS(=O)(=O)N1Cc2ccccc2CC1C(=O)Nc1nc2c(C)cccc2s1 (configuration not stated)	-12%	25µM*
COCc1cc(=O)[nH]c(Sc2c(-c3ccccc3)c3ccc(Cl)cc3[nH]c2=O)n1	-2%	?
O=C(NNC(=S)NC(=O)c1cccs1)c1ccc(NC(=O)c2ccccc2)cc1	1%	20µM*
CSc1nc(N)c2ncn([C@H]3O[C@H](COP(=O)(O)OP(=O)(O)O)[C@@H](O)[C@@H]3O)c2n1	-2%	-5%
CCSCCCC(=O)O	2%	-9%
